From PubChem BioAssay (EPA / NIEHS)
Active and inactive are the calls of the source. How the source made its calls: active means hit-call score of the fitted dose curve at least 0.9, where 1 is the maximum; inactive means score below 0.9.

What follows are compounds tested against Signal transducer and activator of transcription 3 (Homo sapiens) (UniProt P40763) (assay: ATG_STAT3_CIS: Attagene CIS-FACTORIAL HepG2 Assay for human Signal Transducer and Activator of Transcription 3 (STAT3) (AID 2282963)). Details: HepG2, Attagene cis-factorial STAT3 reporter transcription; actives raise or lower the signal.
Chain of Signal transducer and activator of transcription 3 (Homo sapiens) (P40763 whole entry, looked up): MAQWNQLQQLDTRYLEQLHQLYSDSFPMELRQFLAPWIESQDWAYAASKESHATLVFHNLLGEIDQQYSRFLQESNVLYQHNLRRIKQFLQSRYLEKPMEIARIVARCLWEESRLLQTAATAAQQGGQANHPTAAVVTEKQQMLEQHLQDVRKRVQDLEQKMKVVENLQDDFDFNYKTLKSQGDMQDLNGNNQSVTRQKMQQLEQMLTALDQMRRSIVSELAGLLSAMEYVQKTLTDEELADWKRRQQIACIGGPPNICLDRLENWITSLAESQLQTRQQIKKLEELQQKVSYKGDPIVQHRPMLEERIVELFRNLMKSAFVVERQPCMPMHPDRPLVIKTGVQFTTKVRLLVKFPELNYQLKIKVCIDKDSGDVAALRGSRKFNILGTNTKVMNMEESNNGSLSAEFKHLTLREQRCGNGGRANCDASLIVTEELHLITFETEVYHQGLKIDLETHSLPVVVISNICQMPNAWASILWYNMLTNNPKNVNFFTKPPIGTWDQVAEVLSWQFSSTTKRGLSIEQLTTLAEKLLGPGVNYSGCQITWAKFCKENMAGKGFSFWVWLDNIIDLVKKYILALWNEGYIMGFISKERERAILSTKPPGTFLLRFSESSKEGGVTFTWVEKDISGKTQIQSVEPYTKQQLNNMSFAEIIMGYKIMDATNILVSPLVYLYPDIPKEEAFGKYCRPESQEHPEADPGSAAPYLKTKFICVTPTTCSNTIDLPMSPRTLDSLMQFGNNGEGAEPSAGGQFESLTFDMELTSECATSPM
Description: ATG_CIS is a cell-based, multiplexed-readout assay that uses HepG2, a human liver cell line, with measurements taken at 24 hours after chemical dosing in a 24-well plate.ATG_STAT3_CIS is one of 52 assay component(s) measured or calculated from the ATG_CIS assay. It is designed to make measurements of mRNA induction, a form of inducible reporter, as detected with fluorescence intensity signals by Reverse transcription polymerase chain reaction (RT-PCR) and Capillary electrophoresis technology.Data from the assay component ATG_STAT3_CIS was analyzed into 1 assay endpoint. This assay endpoint, ATG_STAT3_CIS, was analyzed with bidirectional fitting relative to DMSO as the negative control and baseline of activity. Using a type of inducible reporter, measures of mRNA for gain or loss-of-signal activity can be used to understand the reporter gene at the transcription factor-level as they relate to the gene STAT3. Furthermore, this assay endpoint can be referred to as a primary readout, because this assay has produced multiple assay endpoints where this one serves a reporter gene function. To generalize the intended target to other relatable targets, this assay endpoint is annotated to the dna binding intended target family, where the subfamily is stat protein.
Human liver HepG2 cells are transiently transfected with multiple reporter transcription units (MRTUs) in 6-well plates using FuGene 6 reagent (Roche; 3 ml FuGene/1 mg DNA). The MRTU constructs are regulated by a cis-regulating element (promoter). […] A major difference between the CIS and TRANS system is that in CIS activities of endogenous TFs are measured, whereas the TRANS assay evaluates changes in activities of exogenous, chimeric NR-Gal4 proteins. […] At the end of 24 hour incubation, total RNA was isolated using TriZol reagent (Invitrogen). The isolated RNA is then reverse-transcribed using oligo(dT) primer and Mo-MLV reverse transcriptase (Invitrogen) with DNAse I (Ambion) treatment for 30 min. The one-tenth of the produced cDNA was amplified by PCR using Taq DNA polymerase (Invitrogen) and two reporter sequence-specific primers. The PCR products were fluorescently labeled by primer extension with 6-arboxyfluorescein (6-FAM) 5'-labeled reporter sequence-specific primer (2 min at 95 C, 20 s at 68 C and 10 min at 72 C) and these products were digested with 5U of HpaI (New England Biolabs) for 2h at 37 C. The fragments were purified using Qiaquick PCR columns (Qiagen), analyzed on an ABI 3130xL genetic analyzer (Applied Biosystems) with peak positions identified by using a set of X-rhodamine (ROX)-labeled MapMarker1000 molecular weight standards (BioVentures). The raw capillary electrophoresis data was processed using Attagraph software (Attagene).

outcome, inactive:
OCCc1ccccc1
O=C(Nc1ccc2c(O)c(N=Nc3ccc(N=Nc4ccc(S(=O)(=O)O)cc4)cc3)c(S(=O)(=O)O)cc2c1)c1ccccc1
C=Cc1ccc(C(C)(C)C)cc1
CC1C2CC(CC2C2CCCC(O)C2)C1(C)C (stereo not given)
CC(=O)C(C)O (stereo not given)
CC1CC(O)CC(C)(C)C1 (stereo not given)
CCCCCCCCCCCCCC(=O)OCC(O)CO (stereo not given)
C=CCOC(=O)CCCCCC
CCCCCCCC/C=C\CCCCCCCC(=O)OCC
Clc1cc(Cl)c(-c2c(Cl)c(Cl)cc(Cl)c2Cl)cc1Cl
O=C(O)c1cc(C(=O)O)cc([N+](=O)[O-])c1
OCCOCCN1CCN(C2=Nc3ccccc3Sc3ccccc32)CC1
O=C1OC(=O)c2c(Br)c(Br)c(Br)c(Br)c21
CC(Oc1cc(Cl)ccc1Cl)C(=O)O (stereo not given)
CC(C)(N=C=O)c1cccc(C(C)(C)N=C=O)c1
CC(C)CC(C)CC(O)CC(C)C (stereo not given)
O=c1[nH]c(=O)c2cn[nH]c2[nH]1
C=C(C)C1CC=C(C)C(=O)C1 (stereo not given)
CCCCC(CC)COC(=O)c1ccc(O)cc1 (stereo not given)
CCOC(=O)CCc1ccccc1
Cc1ccc(S(N)(=O)=O)cc1
O=C(O)CCCCCCCCC(=O)O
O=c1c(O)c(-c2ccc(O)cc2)oc2cc(O)cc(O)c12
CC/C=C\CC/C=C/CO
c1ccc(CCc2ccccc2)cc1
O=C(O)CCCCCCCCCCCC(=O)O
COc1cc(C(C)C)ccc1C
CCOc1ccccc1O
NCCNc1cccc2ccccc12
OCCCCC(O)CO (stereo not given)
CCCCCCCC(=O)OCCCCCC
COC(=O)c1ccc(C)cc1C1=NC(C)(C(C)C)C(=O)N1 (stereo not given) (tested in a mixture with another compound)
O=C1CCCC=CCCCCCCCCCC1
CCCCCCCC(=O)OCC(O)CO (stereo not given)
Cc1ccc(C)o1
CCCSc1ccc2nc(NC(=O)OC)[nH]c2c1
CCc1cc(Cc2cc(CC)cc(C(C)(C)C)c2O)c(O)c(C(C)(C)C)c1
Nc1c(S(=O)(=O)O)cc(Br)c2c1C(=O)c1ccccc1C2=O
CCC(=O)OCCOc1ccccc1
CC[N+](C)(CC)CC
